The results in this text go back to PMC4336329 (PLoS ONE, 2015).

About 2,200 (0.71%) of roughly 310,000 compounds showed an effect of 50% or more. The effect is printed as a negative number. The sample holds strong results, similar compounds and a random draw of the others, so the mix is not that of the screen.

Sequence of human ether-à-go-go-related gene (hERG) potassium channel (Q12809 whole entry, looked up): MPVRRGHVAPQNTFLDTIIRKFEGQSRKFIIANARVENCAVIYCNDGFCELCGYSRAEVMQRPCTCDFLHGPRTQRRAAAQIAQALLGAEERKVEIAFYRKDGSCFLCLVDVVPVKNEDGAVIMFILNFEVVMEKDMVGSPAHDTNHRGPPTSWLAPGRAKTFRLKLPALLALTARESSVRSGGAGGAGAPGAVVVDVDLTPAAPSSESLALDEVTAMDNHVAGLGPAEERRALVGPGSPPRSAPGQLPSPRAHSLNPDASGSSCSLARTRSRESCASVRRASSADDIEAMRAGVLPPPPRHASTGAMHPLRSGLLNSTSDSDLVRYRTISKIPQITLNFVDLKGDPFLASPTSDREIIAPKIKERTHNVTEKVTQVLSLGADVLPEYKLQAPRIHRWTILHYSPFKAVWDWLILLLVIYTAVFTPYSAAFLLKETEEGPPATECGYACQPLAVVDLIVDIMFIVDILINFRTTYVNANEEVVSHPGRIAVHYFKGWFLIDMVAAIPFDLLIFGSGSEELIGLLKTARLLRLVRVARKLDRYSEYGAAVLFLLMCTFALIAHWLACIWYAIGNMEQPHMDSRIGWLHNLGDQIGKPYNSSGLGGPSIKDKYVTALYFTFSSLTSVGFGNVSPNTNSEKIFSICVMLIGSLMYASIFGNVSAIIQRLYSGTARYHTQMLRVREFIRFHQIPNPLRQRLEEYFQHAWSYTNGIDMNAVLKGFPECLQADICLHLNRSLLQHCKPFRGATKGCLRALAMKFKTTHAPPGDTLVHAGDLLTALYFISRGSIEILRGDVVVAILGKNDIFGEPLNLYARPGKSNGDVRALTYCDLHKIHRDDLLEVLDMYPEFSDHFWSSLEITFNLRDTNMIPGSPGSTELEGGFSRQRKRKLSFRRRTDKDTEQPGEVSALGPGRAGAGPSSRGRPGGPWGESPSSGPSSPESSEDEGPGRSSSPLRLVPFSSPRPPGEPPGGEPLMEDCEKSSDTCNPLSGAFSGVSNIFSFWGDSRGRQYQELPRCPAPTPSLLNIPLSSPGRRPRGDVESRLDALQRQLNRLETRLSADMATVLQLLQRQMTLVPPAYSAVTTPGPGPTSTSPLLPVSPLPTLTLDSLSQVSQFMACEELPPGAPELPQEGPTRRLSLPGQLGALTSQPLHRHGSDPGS

The test concerns the target human ether-à-go-go-related gene (hERG) potassium channel (human, UniProt Q12809). Description: primary screen, population patch clamp on CHO cells stably expressing hERG; higher = less effect of the substance. As to the method:
Briefly, Chinese hamster ovary (CHO) cells stably expressing the hERG channel were dislodged from tissue culture flasks and dispensed into PPC plates. […] During the recording, background leak currents were estimated by a 100 ms step to -80 mV from an initial holding potential of -70 mV and subtracted from the subsequent current measurement. The campaign was conducted in two phases using slight differences in recording protocol. In the first phase, the initial voltage pulse used a 100 ms step to -30 mV from a holding potential of -70 mV, a 2 s conditioning step to +25 mV, and a 2 s test step to -30 mV. During the second phase of the screen, the potential during the conditioning step was raised to +45 mV. In both phases of the campaign, a secondary voltage pulse was applied using the same parameters as the second phase initial pulse. The initial and secondary pulses were applied in the absence of compound, and upon application of 1 μM and 10 μM test concentrations. Small molecule effects on hERG current density were quantified by […].
Turning to `CCc1ccc(NC(=O)CSCCN2C(=O)c3ccccc3C2=O)cc1`, the “hERG current change (%, negative = inhibition) at 1uM” value amounted to -8.99%.

Turning to `CSc1ccc(CN2CCCC(CNC(=O)c3ccc(F)cc3)C2)cc1` (stereo not drawn), the “hERG current change (%, negative = inhibition) at 1uM” value is reported as -59%.

On to `CC(/C=N/NC(=O)c1cc(-c2ccncc2)nc2ccccc12)=C\c1ccco1`, for which the “hERG current change (%, negative = inhibition) at 1uM” value is given as 0.477%.

As to `CSCCC(NC(=O)c1ccccc1)C(=O)NC1CCCC1` (stereo not drawn), the “hERG current change (%, negative = inhibition) at 1uM” value was determined as 4.81%.

Take `Cn1c(Nc2ccc(F)cc2)nc2ccccc21`: the “hERG current change (%, negative = inhibition) at 1uM” value is listed as -77.5%.

As to `COc1ccc(NC(=S)N(CCCN2CCOCC2)C(C)c2cc3ccccc3o2)cc1` (stereo not drawn), the “hERG current change (%, negative = inhibition) at 1uM” value is reported as -63.1%.

As for `Cc1sc2ncnc(N3CCOCC3)c2c1C`, the “hERG current change (%, negative = inhibition) at 1uM” value was determined as -5.93%.

Regarding `COc1ccc(N2CCN(CC(O)COc3ccc([N+](=O)[O-])cc3)CC2)cc1.Cl` (stereo not drawn), the “hERG current change (%, negative = inhibition) at 1uM” value is -45.5%.

With `CC(C)C(=O)Nc1ccc2c(c1)nc(CCN1CCN(c3ccccn3)CC1)n2C`, the “hERG current change (%, negative = inhibition) at 1uM” value is reported as 6.24%.

Regarding `C/C(Cl)=C/Cn1c(SCC(C)C)nc2c1c(=O)[nH]c(=O)n2C`, the “hERG current change (%, negative = inhibition) at 1uM” value is recorded as 10%.

With `O=C(c1ccc([N+](=O)[O-])cc1)N1CCN(Cc2ccccc2)CC1`, the “hERG current change (%, negative = inhibition) at 1uM” value worked out at -28.7%.

Take `CCC(C)(C(=O)NC1CCCCC1)N(CC1CCCO1)C(=O)c1ccccn1` (stereo not drawn): the “hERG current change (%, negative = inhibition) at 1uM” value is -80.8%.

As for `O=C1C(=O)N(CCN2CCOCC2)C(c2cccc(Cl)c2)/C1=C(\O)c1ccc2c(c1)OCCO2` (stereo not drawn), the “hERG current change (%, negative = inhibition) at 1uM” value is 2.15%.

For `O=C(Nc1ccccc1N1CCCCC1)c1cc(S(=O)(=O)N2CCOCC2)ccc1Cl`, the “hERG current change (%, negative = inhibition) at 1uM” value stood at 7.72%.

For the molecule `Cc1cc(C)cc(N2CC(O)Cn3c2nc2c3c(=O)[nH]c(=O)n2C)c1` (stereo not drawn), the “hERG current change (%, negative = inhibition) at 1uM” value was found to be 9.84%.

For `C=CCn1c(SCC(=O)N2CCCCC2)nc(O)cc1=O`, the “hERG current change (%, negative = inhibition) at 1uM” value worked out at 4.63%.

Turning to `COc1ccc(F)cc1C(=O)C1CCCN(Cc2ccc(Oc3ncccn3)cc2)C1` (stereo not drawn), the “hERG current change (%, negative = inhibition) at 1uM” value worked out at -34.8%.

On to `Brc1ccccc1OCCCN1CCCC1.O=C(O)C(=O)O`, for which the “hERG current change (%, negative = inhibition) at 1uM” value is listed as 8.64%.

On to `COc1ccc(/C=C(\NC(=O)c2ccc([N+](=O)[O-])cc2)C(=O)NCCCN2CCOCC2)cc1`, for which the “hERG current change (%, negative = inhibition) at 1uM” value stood at -41%.

On to `CCN(c1ccccc1)S(=O)(=O)c1ccc(Cl)c(C(=O)NCC2CCCO2)c1` (stereo not drawn), for which the “hERG current change (%, negative = inhibition) at 1uM” value is 2.1%.

On to `Brc1ccc(Oc2nnnn2-c2ccccc2)cc1`, for which the “hERG current change (%, negative = inhibition) at 1uM” value stood at 11%.

In the case of `CNC(=O)c1cc2c(=O)n3cccc(C)c3nc2n(C(C)C)c1=N`, the “hERG current change (%, negative = inhibition) at 1uM” value is -82.3%.

`COC(=O)C1=C(N)Oc2cc(C)[nH]c(=O)c2C1c1ccccc1OC` (stereo not drawn): the “hERG current change (%, negative = inhibition) at 1uM” value is on record as 9.49%.

For `CC(=O)N1CCN(c2ccc([N+](=O)[O-])cc2)CC1`, the “hERG current change (%, negative = inhibition) at 1uM” value is recorded as -26%.

As for `CC(C)c1ccc(/C=C(\NC(=O)c2ccccc2)C(=O)NCCN2CCOCC2)cc1`, the “hERG current change (%, negative = inhibition) at 1uM” value turned out to be -21.9%.

Regarding `CC(=O)N1CCN(c2ccccc2NC(=O)Cc2ccc(Cl)cc2)CC1`, the “hERG current change (%, negative = inhibition) at 1uM” value is -17.2%.

As for `COc1ccc(OC)c(CN2CCN(Cc3cc(=O)oc4cc(O)ccc34)CC2)c1`, the “hERG current change (%, negative = inhibition) at 1uM” value is -67%.

Turning to `COc1ccc2oc(=N)c(-c3nnc4n3CCCCC4)cc2c1`, the “hERG current change (%, negative = inhibition) at 1uM” value was 1.02%.

As to `CCN(C(=O)CSc1n[nH]c(-c2cccs2)n1)C1CCS(=O)(=O)C1` (stereo not drawn), the “hERG current change (%, negative = inhibition) at 1uM” value is reported as 11.8%.

As to `O=C(NC(CC(=O)N1CCN(c2ccccc2O)CC1)c1ccccc1)c1ccccc1Cl` (stereo not drawn), the “hERG current change (%, negative = inhibition) at 1uM” value was -15.6%.

Regarding `COc1ccc(Cl)cc1Nc1nc(-c2sc(NC(=O)CC(C)C)nc2C)cs1`, the “hERG current change (%, negative = inhibition) at 1uM” value is reported as 11.1%.

As for `CCOC(=O)N1CCC(NC(=O)c2cc(C(=O)Nc3ccc(OC)c(OC)c3)ccc2CO)CC1`, the “hERG current change (%, negative = inhibition) at 1uM” value is 4.41%.

Turning to `Cl.Nc1ccc2c(c1)OCCOCCOCCOCCOCCO2`, the “hERG current change (%, negative = inhibition) at 1uM” value is recorded as -12.2%.

Turning to `Cc1ccc(NC(=O)c2cc(NC(=O)C3CC=CCC3C(=O)O)ccc2N2CCOCC2)cc1Cl` (stereo not drawn), the “hERG current change (%, negative = inhibition) at 1uM” value came out at 5.76%.

For the molecule `COc1ccccc1NC(=O)C(C)N1CCN(C/C=C/c2ccccc2)CC1` (stereo not drawn), the “hERG current change (%, negative = inhibition) at 1uM” value is -75.2%.

Regarding `Cc1ccc(C(=O)N/C(=C/c2ccc(C(C)C)cc2)C(=O)NCCCN2CCOCC2)cc1`, the “hERG current change (%, negative = inhibition) at 1uM” value is recorded as -22%.

Turning to `O=C(CN1CCN(c2ccc(O)cc2)CC1)Nc1ccc(SC(F)F)cc1`, the “hERG current change (%, negative = inhibition) at 1uM” value is -78.4%.

As for `CCCN1CCN(c2nc(-c3cccs3)nc3ccccc23)CC1`, the “hERG current change (%, negative = inhibition) at 1uM” value is -16.1%.

As to `CCOc1ccc(NC(=O)CCN2CCN(c3ccccc3)CC2)cc1`, the “hERG current change (%, negative = inhibition) at 1uM” value amounted to 3.48%.

With `Cc1cccc(C(=O)NCC(=O)N2CC=C(c3ccccc3)CC2)c1`, the “hERG current change (%, negative = inhibition) at 1uM” value is recorded as -1.82%.

As to `Br.CCCCN1C2=NCCCN2c2ccccc21`, the “hERG current change (%, negative = inhibition) at 1uM” value is -6.43%.

As to `CCCCN(C)CCNC(=O)CN1C(=O)CSc2ccc(S(=O)(=O)N3CCCCC3)cc21`, the “hERG current change (%, negative = inhibition) at 1uM” value turned out to be -6.21%.
